Out of some 370,000 compounds screened, about 500 (0.14%) were called active. Another 2% or so got no clear call; they are omitted. Calls come from the whole dose curve; as a rule, active = well fitted activation curve with a large enough effect; inconclusive = small, poorly fitted or top-dose-only effect; inactive = no such curve, though single readings can be large or run the other way. The entries come from a sample that favours actives as a whole.
Test: qHTS of alpha-syn Inhibitors; note: nearly all actives have a fitted effect of over 65% in size; for growth rescue (activation): % of control where 0% means no effect
Settings: Yeast expressing alpha-synuclein, BacTiter-Glo, 24 h; Potency: growth rescue; series mostly up to 46.1 µM; growth rescue (activation): at the top concentration
From the text: The goal of this project is to identify new chemical probes capable of reversing the toxicity associated with the Parkinson disease-related protein, alpha-synuclein. Compounds will be selected on their ability to restore growth in yeast cells expressing toxic levels of alpha-synuclein. These compounds will provide a complementary approach to deciphering the tangled mechanisms of toxicity and protection that we have uncovered through genome-wide genetic screens and are beginning to uncover in a large-scale proteomics analysis with mass spectroscopy. To this end, a miniaturized assay was developed to be screened against the Molecular Libraries Small Molecule Repository (MLSMR) to discover alpha-synuclein inhibitors. Please note that in the set-up this yeast-based assay compounds that inhibit as alpha-syn, have a read-out as activators. NIH Chemical Genomics Center [NCGC] NIH Molecular Libraries Probe Centers Network [MLPCN] MLPCN Grant: NS060957 Assay Submitter (PI): Susan Lindquist, Whitehead Institute/MIT
Dispense 2.5 microL yeast galactose medium per 1536-well plate, pin compound, dispense 2.5 microL alpha-synuclein expressing yeast in galactose medium at OD600=0.02 (pregrown in raffinose medium to mid-log phase) per well, incubate for 24 hr at 30 deg C, and cell growth will be measured using 5 microL of Bactiter/Glo reagent to entire plate and read using Luminescence Protocol in ViewLux.
Potency is the fitted concentration of half-maximal effect.

Row | SMILES | growth rescue (activation) | Potency
1 | O=C(Nc1cccc2c1CCCC2)c1ccc(F)cc1 | -1.88% (inactive) | –
2 | COc1ccc(CN(Cc2ccccc2)C(=O)c2ccc(O)cc2)cc1COc1ccc(NC(C)=O)cc1 | -0.0331% (inactive) | –
3 | CCN1CCN(C(=O)C2(NC(=O)Nc3cccc(F)c3)CCCCC2)CC1 | 1.94% (inactive) | –
4 | C=COC(=O)N1CCN(/[N+]([O-])=N/Oc2ccc([N+](=O)[O-])cc2[N+](=O)[O-])CC1 | -46.1% (inactive) | –
5 | COc1ccc(C(C)(O)c2nc(-c3cc(F)cc(F)c3)cs2)cc1 (centres undefined) | 11.4% (inactive) | –
6 | CC1(C)CC(=O)c2cc(C(=O)NCc3ccccc3)c(=O)[nH]c2C1 | -0.274% (inactive) | –
7 | CC1(C)CCc2cc(S(=O)(=O)N3CCN(c4nc(-c5cccs5)nc5ccccc45)CC3)ccc2O1 | 0.269% (inactive) | –
8 | O=C(O)C1=C/C(=C/C=[N+]2c3cc(O)c(O[C@H]4OC(CO)[C@@H](O)[C@@H](O)[C@@H]4O)cc3C[C@@H]2C(=O)[O-])C[C@H](C(=O)O)N1 (some centres undefined) | 2.51% (inactive) | –
9 | COc1ccc(-c2c(C)c3ccc(O)c(CN4CCCC4)c3oc2=O)cc1OC | -5.54% (inactive) | –
10 | S=c1[nH]c(=S)c2n[nH]nc2[nH]1 | 7.28% (inactive) | –
11 | Cc1ccc(CCNC(=O)c2ccc(CNS(=O)(=O)c3ccc(C)cc3)cc2)cc1 | -7.23% (inactive) | –
12 | SCc1nc2ccc(Cl)cc2[nH]1 | -7.18% (inactive) | –
13 | COc1ccc(Cl)cc1C(=O)NNC(=O)c1nc2nc(C)cc(C)n2n1 | 1.17% (inactive) | –
14 | CCN(CC)c1nc(C#N)nc(OC)n1 | 13.6% (inactive) | –
15 | O=C(O)c1c(Br)c(Br)c(Br)c(Br)c1C1c2ccc(O)cc2Oc2cc(O)ccc21 | -15.4% (inactive) | –
16 | CCOC(=O)c1ccc(NC(=O)C2CCN(S(=O)(=O)c3ccc4c(c3)CCCC(=O)N4)CC2)cc1 | 1.19% (inactive) | –
17 | OC(CBr)CN1CCCCC1 (centres undefined) | 2.66% (inactive) | –
18 | Cc1cccc(N(C)C(=O)CS(=O)(=O)c2cccc3nsnc23)c1 | 0.638% (inactive) | –
19 | C=C1C=C(C)n2ncc(C(=O)Nc3ccccc3O)c2N1 | -8.64% (inactive) | –
20 | COc1ccc(N2CCN(S(=O)(=O)c3ccc(-c4coc(C)n4)cc3)CC2)cc1 | 0.286% (inactive) | –
21 | O=C1OCCN1C(=O)[C@H]1[C@H](c2ccc(Cl)cc2)C(c2cccc(Cl)c2)=NN1c1ccc(Br)cc1 | 4.33% (inactive) | –
22 | CSc1ccc(C2C(C(=O)Nc3ccccc3)=C(C)Nc3nc4ccccc4n32)cc1 (centres undefined) | -4.42% (inactive) | –
23 | CC(=O)N1CCN(CC(=O)Nc2ccc(C)c(F)c2)CC1 | -0.609% (inactive) | –
24 | Nc1ccc(/C=C/c2ccnc3ccccc23)c([N+](=O)[O-])c1 | -0.106% (inactive) | –
25 | O=C(CSc1ncc(CO)n1Cc1ccc(Cl)cc1)NCc1ccc(F)cc1 | 0.867% (inactive) | –

Row | SMILES | growth rescue (activation) | Potency
26 | COc1ccc(Cn2c(=O)[nH]c3cc(C(=O)N4CCN(C(=O)c5ccco5)CC4)ccc3c2=O)cc1 | 2.57% (inactive) | –
27 | C[N+]1(CC(=O)c2cccs2)CCOCC1 | 2.54% (inactive) | –
28 | Oc1ccc(Cl)cc1C1C=C(c2ccc3c(c2)OCO3)NC(c2ccc(F)c(Br)c2)N1 (centres undefined) | -15.1% (inactive) | –
29 | Cc1ccc(C)c(N2CCN(C(=O)CCc3nc(-c4cccc(C(F)(F)F)c4)no3)CC2)c1 | 8.68% (inactive) | –
30 | CCOC(=O)/C(=C\c1ccc([N+](=O)[O-])cc1)C(=O)c1cc(C(C)=O)c(Nc2ccccc2)s1 | -0.118% (inactive) | –
31 | COc1cccc2c1C(=O)c1c(O)c3c(c(O)c1C2=O)CC(O)(C(C)=NNC(=O)c1ccc(Cl)c(Cl)c1)CC3OC1CC(N)C(O)C(C)O1 (centres undefined) | – | 28.2 µM (active)
32 | O=C1O/C(=C\c2ccc(O)cc2)C(O)=C1c1ccc(O)cc1 | 10.7% (inactive) | –
33 | O=C(Nc1ccccc1C(F)(F)F)c1nc(S(=O)(=O)Cc2ccccc2F)ncc1Cl | -67.1% (inactive) | –
34 | CCCSc1nc2sc3c(c2c(=O)n1-c1cccc(Br)c1)CC(C)(C)OC3 | -13.4% (inactive) | –
35 | CN(N=O)c1ccc(C=C2c3ccccc3-c3ccccc32)cc1 | 9.48% (inactive) | –
36 | COc1cc(OC)c(/C=C/c2ccnc3ccccc23)c(OC)c1 | -9.27% (inactive) | –
37 | O=C(CSc1ccccc1)Nc1cccc(S(=O)(=O)N2CCOCC2)c1 | 2.94% (inactive) | –
38 | Cc1ccc(NC(=O)NCC(c2cccnc2)N2CCOCC2)cc1 (centres undefined) | – | 5.62 µM (active)
39 | CC(C)(C)c1ccc(C(=O)C[n+]2cccc3cc(Cl)ccc32)cc1 | -0.379% (inactive) | –
40 | COCc1cccc(-c2csc(C(O)c3ccc(F)cc3)n2)c1 (centres undefined) | 2.1% (inactive) | –
41 | Nc1ncnc2nnsc12 | 4.15% (inactive) | –
42 | Cc1ccc(C=O)cc1Cl | -0.134% (inactive) | –
43 | COc1ccc(CN2CCc3nc(Nc4ccccc4)ncc3C2)c(OC)c1OC | -2.21% (inactive) | –
44 | Cc1cc(C)c2oc(-c3cccc(NC(=O)c4cccc(F)c4)c3C)nc2c1 | -7.49% (inactive) | –
45 | O=C(COC(=O)c1ccccc1OCCOc1ccccc1)Nc1cccc(Br)c1 | 1.98% (inactive) | –
46 | CCC(C)NC(=O)c1cc(Cl)ccc1OC (centres undefined) | -4.51% (inactive) | –
47 | COc1ccc(Oc2cn[nH]c2-c2ccc(OC)cc2O)cc1 | – | 17.8 µM (active)
48 | Cc1ccc(C)c(N2CCN(C(=O)Cn3ncn4cccc4c3=O)CC2)c1 | 11.2% (inactive) | –
49 | CN(C)c1ccc(/C=N\Nc2ccc([N+](=O)[O-])cc2[N+](=O)[O-])cc1Cl | -2.4% (inactive) | –
50 | Oc1ccc(N=Nc2nccs2)c(O)c1 | – | 2.24 µM (active)

Row | SMILES | growth rescue (activation) | Potency
51 | COc1ccc(C(C)(NC(C)=O)c2nc(-c3ccc(S(C)(=O)=O)cc3)cs2)cc1 (centres undefined) | 1.69% (inactive) | –
52 | O=C1CSC2(C(=O)N(Cc3ccccc3)c3ccccc32)N1c1cccc(F)c1 (centres undefined) | 2.88% (inactive) | –
53 | COc1ccc(-c2nc(=N)sn2-c2ccccc2)cc1 | -51.8% (inactive) | –
54 | O=C1OCCN1C(=O)[C@H]1[C@H](c2ccccc2)C(c2ccc(F)cc2)=NN1c1ccccc1 | 16% (inactive) | –
55 | CC1COc2ccccc2N1C(=O)c1ccc(F)cc1 (centres undefined) | -2.44% (inactive) | –
56 | COc1cc(OC)c(OC)cc1/C=C1\C=Cc2ccccc21 | -1.18% (inactive) | –
57 | CN1CCN(/[N+]([O-])=N/Oc2ccc([N+](=O)[O-])cc2[N+](=O)[O-])CC1 | -45.5% (inactive) | –
58 | CC1CC2C3CCC4=CC(=O)C=C[C@]4(C)[C@@]3(F)[C@@H](O)C[C@]2(C)[C@@]1(O)C(=O)CO (some centres undefined) | 0.504% (inactive) | –
59 | O=C(CN1C(=O)COc2ccc(S(=O)(=O)N3CCCCCC3)cc21)N1CCN(c2cccc(C(F)(F)F)c2)CC1 | 0.0113% (inactive) | –
60 | Cc1ccc(-c2nc3ccccn3c2Nc2ccc(F)cc2)o1 | -33% (inactive) | –
61 | Cc1ccc(S(=O)(=O)N2CCN(c3nc(-n4cnc5ccccc54)nc4ccccc34)CC2)cc1 | -3.83% (inactive) | –
62 | O=[N+]([O-])c1ccc2c(c1)Nc1nc3ccccc3nc1N2 | – | 3.55 µM (active)
63 | CCOC(=O)Cn1c(=O)n(C2CCCCC2)c2nc(-c3cccc(OC)c3)nc(C(N)=O)c21 | -7.15% (inactive) | –
64 | CCC(CC)C(=O)N1CCc2cc(OC)c(OC)cc2C1COc1ccc(F)cc1 (centres undefined) | 24.2% (inactive) | –
65 | CCOC(=O)C(=Cc1ccccc1)C(=O)c1ccccc1 | – | 14.1 µM (active)
66 | O=[N+]([O-])c1ccc(S(=O)(=O)N2CCN(c3nc(-c4ccccc4)nc4ccccc34)CC2)cc1 | -0.492% (inactive) | –
67 | CCN1CCN(c2ccc(/C=C/c3ccnc4ccccc34)cc2)CC1 | -1.78% (inactive) | –
68 | CCOc1n[nH]c(-c2ccccc2)n1 | -3.49% (inactive) | –
69 | CCc1ccc(NC(=O)CCS(=O)(=O)c2cc3c(cc2Cl)NC(=O)CO3)cc1 | -0.594% (inactive) | –
70 | C[C@@H]1C(c2ccc(F)cc2)=NN(c2ccc(Br)cc2)[C@H]1C(=O)N1CCOC1=O | – | 22.4 µM (active)
71 | CCc1ccccc1NC(=O)/C(=C/c1ccccc1)c1ccccc1 | -9.72% (inactive) | –
72 | COc1cc(C(O)c2nc(-c3cnn(C)c3)cs2)ccc1F (centres undefined) | 5.45% (inactive) | –
73 | Cc1cccc(NC(=O)COC(=O)c2ccccc2OCc2cccc(Br)c2)c1 | -17.1% (inactive) | –
74 | O=C(CN1C(=O)COc2ccc(S(=O)(=O)N3CCOCC3)cc21)N1CCN(c2cccc(Cl)c2)CC1 | -2.18% (inactive) | –
75 | CC(=O)NC(=S)NNC(=O)c1ccc(Br)cc1 | – | 12.6 µM (active)

Row | SMILES | growth rescue (activation) | Potency
76 | CN(O)C(=S)c1ccccc1 | – | 3.55 µM (active)
77 | COc1ccc(-c2nc3c(c(SCC(=O)Nc4ccc(C(=O)O)cc4)n2)Cc2ccccc2O3)cc1 | -9.8% (inactive) | –
78 | O=C(CCS(=O)(=O)c1ccc2c(c1)NC(=O)CO2)Nc1cccc(C(F)(F)F)c1 | -5.78% (inactive) | –
79 | C(=Nc1ccc(/C=C/c2ccnc3ccccc23)cc1)Nc1ccc(/C=C/c2ccnc3ccccc23)cc1 | 5.25% (inactive) | –
80 | CCc1sc(C(=O)N2CCN(CC(=O)Nc3cccc(F)c3)CC2)cc1C | – | 25.1 µM (active)
81 | Cc1csc(NCC(=O)c2c[nH]c3ccccc23)n1 | 0.59% (inactive) | –
82 | Oc1ccccc1-c1nc2ccc(Cl)cn2c1Nc1ccc2c(c1)OCCO2 | -2.55% (inactive) | –
83 | Cc1ccc2ccc3c(c2n1)NS(=O)(=O)c1ccccc1-3 | 4.09% (inactive) | –
84 | O=C(COc1ccccc1C(=O)Nc1ccccc1)Nc1cccc(F)c1 | 3.75% (inactive) | –
85 | CC1(C)Cc2ccccc2-c2c[nH]c(=O)n21 | -0.0221% (inactive) | –
86 | OC[C@@H]1O[C@H](n2cnc3c(SCc4ccccc4)ncnc32)[C@H](O)[C@H]1O | -1.26% (inactive) | –
87 | C(=Nc1ccc(/C=C/c2ccnc3ccccc23)cc1)c1cc2c3c(c1)CCCN3CCC2 | -1.08% (inactive) | –
88 | COc1ccc(OC)c(NC(=O)C2CCCN(S(=O)(=O)c3ccc4c(c3)CCCC(=O)N4)C2)c1 (centres undefined) | -3.73% (inactive) | –
89 | O=C(CC(=O)c1cccnc1)c1ccccc1 | – | 15.8 µM (active)
90 | O=C(Nc1ccccc1)c1ccccc1OCc1ccccc1 | -2.7% (inactive) | –
91 | CN(C)c1ccc(C=Nc2ccc(/C=C/c3ccnc4ccccc34)cc2)cc1 | -4.02% (inactive) | –
92 | CCC(=O)Nc1cccc(-c2nc3cc(C)ccc3o2)c1 | -39% (inactive) | –
93 | COc1cc2[nH]c(C)c(CCN3CCN(c4ccccc4)CC3)c2cc1OC | -1.73% (inactive) | –
94 | COc1ccc(CNC(=O)CSc2nc3ccccc3nc2Cc2ccccc2)cc1 | 0.505% (inactive) | –
95 | CCN(CC)c1ccc(S(=O)(=O)N2CCCCC2)cc1NC(=O)C1=COCCO1 | -5.82% (inactive) | –
96 | COc1ccc(CC(=O)Nc2nnc3n2CCS3)cc1OC | -5.8% (inactive) | –
97 | CC(C)(C)OC(=O)N1CCC(c2c(C(=O)Nc3ccc4c(c3)OCO4)cnn2-c2ccccc2)CC1 | -1.74% (inactive) | –
98 | CCOC(=O)c1c(-c2ccc(OC)cc2)oc2ccc(OCc3ccc(C(=O)OC)cc3)cc12 | -1.02% (inactive) | –
99 | Cc1c(NS(=O)(=O)c2ccc(Cl)cc2)c(=O)n(-c2ccccc2)n1C | -6.56% (inactive) | –

Reference: PubChem BioAssay AID652106 (National Center for Advancing Translational Sciences (NCATS), 2013)
